The supplement of paper PMC8728848
This excerpt belongs to a sample that is enriched for the strongest signals.

Experiments:
Experiment in all cases: glycan array binding signal (z-score within array); higher = stronger binding
Conditions in all cases: glycan notation: IUPAC condensed, linker removed
[1] = target: Fuc(a1-2)Gal(b1-3)GlcNAc(b1-3)Gal(b1-4)Glc
Outline: (§1)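 The binding signal is a Z-score computed within each array. Data were drawn from 3228 arrays in the Consortium for Functional Glycomics database, restricted to those with a known protein sequence. Scores were averaged over arrays of the same protein sequence at different concentrations or buffers, and over linkers, and negative values can be taken as non-binding.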

[2] = target: Fuc(a1-2)Gal(b1-3)[Fuc(a1-4)]GlcNAc(b1-2)Man(a1-3)[Fuc(a1-2)Gal(b1-3)[Fuc(a1-4)]GlcNAc(b1-2)Man(a1-6)]Man(b1-4)GlcNAc(b1-4)GlcNAc
Outline: as §1

Fuc(a1-2)Gal(b1-4)Glc6S = target: Fuc(a1-2)Gal(b1-4)Glc6S
Outline: as §1

[3] = target: Fuc(a1-2)Gal(b1-4)[Fuc(a1-3)]GlcNAc
Outline: as §1

[4] = target: Fuc(a1-2)Gal(b1-4)[Fuc(a1-3)]GlcNAc(b1-2)Man(a1-3)[Fuc(a1-2)Gal(b1-4)[Fuc(a1-3)]GlcNAc(b1-2)Man(a1-6)]Man(b1-4)GlcNAc(b1-4)GlcNAc
Outline: as §1

[5] = target: Fuc(a1-2)Gal(b1-4)[Fuc(a1-3)]GlcNAc(b1-3)Gal(b1-4)[Fuc(a1-3)]GlcNAc(b1-3)Gal(b1-4)[Fuc(a1-3)]GlcNAc
Outline: as §1

[6] = target: Fuc(a1-2)[Gal(a1-3)]Gal(b1-4)Glc
Outline: as §1

[7] = target: Fuc(a1-3)[Gal(b1-4)]GlcNAc(b1-4)Gal(b1-4)[Fuc(a1-3)]GlcNAc(b1-4)Gal(b1-4)[Fuc(a1-3)]GlcNAc
Outline: as §1

[8] = target: Fuc(a1-3)[Neu5Ac(a2-3)]Gal(b1-4)GlcNAc(b1-3)GalNAc
Outline: as §1

Fuc(a1-4)GlcNAc = target: Fuc(a1-4)GlcNAc
Outline: as §1

[9] = target: Gal(a1-3)Gal(b1-4)[Fuc(a1-3)]GlcNAc(b1-2)Man(a1-3)[Gal(a1-3)Gal(b1-4)[Fuc(a1-3)]GlcNAc(b1-2)Man(a1-6)]Man(b1-4)GlcNAc(b1-4)GlcNAc
Outline: as §1

Gal(a1-3)GalNAc = target: Gal(a1-3)GalNAc
Outline: as §1

Gal(b1-3)GlcNAc = target: Gal(b1-3)GlcNAc
Outline: as §1

[10] = target: Gal(b1-4)GlcNAc(b1-2)Man(a1-3)[Man(a1-6)]Man(b1-4)GlcNAc(b1-4)GlcNAc
Outline: as §1

[11] = target: Gal(b1-4)GlcNAc(b1-2)[Gal(b1-4)GlcNAc(b1-4)]Man(a1-3)[Gal(b1-4)GlcNAc(b1-2)Man(a1-6)]Man(b1-4)GlcNAc(b1-4)GlcNAc
Outline: as §1

Gal4S6S(b1-4)GlcNAc = target: Gal4S6S(b1-4)GlcNAc
Outline: as §1

[12] = target: GlcNAc(a1-4)Gal(b1-4)GlcNAc
Outline: as §1

[13] = target: GlcNAc(b1-2)Man(a1-3)[GlcNAc(b1-2)Man(a1-6)]Man(b1-4)GlcNAc(b1-4)[Fuc(a1-6)]GlcNAc
Outline: as §1

GlcNAc(b1-3)Gal = target: GlcNAc(b1-3)Gal
Outline: as §1

[14] = target: GlcNAc(b1-3)[GlcNAc(b1-6)]Gal(b1-4)GlcNAc
Outline: as §1

[15] = target: Man(a1-2)Man(a1-2)Man(a1-6)[Man(a1-3)]Man
Outline: as §1

[16] = target: Man(a1-2)Man(a1-3)[Man(a1-2)Man(a1-6)]Man
Outline: as §1

[17] = target: Man(a1-2)Man(a1-3)[Man(a1-2)Man(a1-6)]Man(a1-6)[Man(a1-2)Man(a1-2)Man(a1-3)]Man
Outline: as §1

[18] = target: Man(a1-2)Man(a1-3)[Man(a1-6)]Man(a1-6)[Man(a1-2)Man(a1-3)]Man(b1-4)GlcNAc(b1-4)GlcNAc
Outline: as §1

[19] = target: Man(a1-2)Man(a1-6)[Man(a1-3)]Man(a1-6)[Man(a1-2)Man(a1-2)Man(a1-3)]Man
Outline: as §1

[20] = target: Man(a1-2)Man(a1-6)[Man(a1-3)]Man(a1-6)[Man(a1-2)Man(a1-2)Man(a1-3)]Man(b1-4)GlcNAc(b1-4)GlcNAc
Outline: as §1

Man(a1-3)[Man(a1-6)]Man = target: Man(a1-3)[Man(a1-6)]Man
Outline: as §1

Man(b1-4)GlcNAc = target: Man(b1-4)GlcNAc
Outline: as §1

[21] = target: Neu5Ac(a2-3)Gal(b1-4)GlcNAc(b1-3)Gal(b1-4)GlcNAc(b1-3)Gal(b1-4)GlcNAc
Outline: as §1

[22] = target: Neu5Ac(a2-6)Gal(b1-4)GlcNAc(b1-3)Gal(b1-4)GlcNAc
Outline: as §1

[23] = target: Neu5Ac(a2-6)Gal(b1-4)GlcNAc6S
Outline: as §1

[24] = target: Neu5Ac(a2-8)Neu5Ac(a2-3)[GalNAc(b1-4)]Gal(b1-4)Glc
Outline: as §1

[25] = target: Neu5Ac(a2-8)Neu5Ac(a2-8)Neu5Ac
Outline: as §1

[26] = target: Neu5Gc(a2-3)Gal(b1-3)[Fuc(a1-4)]GlcNAc
Outline: as §1

B1: DGL (Dioclea grandiflora), P08902 (protein)
chain: ADTIVAVELDSYPNTDIGDPNYPHIGIDIKSIRSKSTARWNMQTGKVGTVHISYNSVAKRLSAVVSYSGSSSTTVSYDVDLNNVLPEWVRVGLSATTGLYKETNTILSWSFTSKLKTNSIADENSLHFSFHKFSQNPKDLILQGDAFTDSDGNLELTKVSSSGDPQGNSVGRALFYAPVHIWESSAVVASFDATFTFLIKSPDREPADGITFFIANTDTSIPSGSGGRLLGLFPDAN
[1]
  glycan array binding signal (z-score): -0.177
[2]
  glycan array binding signal (z-score): -0.169
Fuc(a1-2)Gal(b1-4)Glc6S
  glycan array binding signal (z-score): -0.172
[3]
  glycan array binding signal (z-score): -0.176
[4]
  glycan array binding signal (z-score): -0.144
[5]
  glycan array binding signal (z-score): -0.168
[6]
  glycan array binding signal (z-score): -0.177
[7]
  glycan array binding signal (z-score): -0.182
[8]
  glycan array binding signal (z-score): -0.072
Fuc(a1-4)GlcNAc
  glycan array binding signal (z-score): -0.175
[9]
  glycan array binding signal (z-score): -0.175
Gal(a1-3)GalNAc
  glycan array binding signal (z-score): -0.173
Gal(b1-3)GlcNAc
  glycan array binding signal (z-score): -0.172
[10]
  glycan array binding signal (z-score): -0.151
[11]
  glycan array binding signal (z-score): -0.161
Gal4S6S(b1-4)GlcNAc
  glycan array binding signal (z-score): -0.183
[12]
  glycan array binding signal (z-score): -0.176
[13]
  glycan array binding signal (z-score): 0.316
GlcNAc(b1-3)Gal
  glycan array binding signal (z-score): -0.178
[14]
  glycan array binding signal (z-score): -0.183
[15]
  glycan array binding signal (z-score): 5.91
[16]
  glycan array binding signal (z-score): 9.67
[17]
  glycan array binding signal (z-score): 3.48
[18]
  glycan array binding signal (z-score): 6.68
[19]
  glycan array binding signal (z-score): 7.91
[20]
  glycan array binding signal (z-score): 6.41
Man(a1-3)[Man(a1-6)]Man
  glycan array binding signal (z-score): 3.63
Man(b1-4)GlcNAc
  glycan array binding signal (z-score): -0.186
[21]
  glycan array binding signal (z-score): -0.183
[22]
  glycan array binding signal (z-score): -0.178
[23]
  glycan array binding signal (z-score): -0.179
[24]
  glycan array binding signal (z-score): -0.178
[25]
  glycan array binding signal (z-score): -0.175
[26]
  glycan array binding signal (z-score): -0.179
